A short description of test [1]: qHTS assay to identify small molecule antagonists of the estrogen receptor alpha (ER-alpha) signaling pathway using the BG1 cell line in the presence of 0.1 nM 17-beta-estradiol - cell viability counter screen (AID 1259241). Note: nearly all actives have a fitted effect of over 40% in size. The method in brief:
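The cell line endogenously expresses full-length ER-alpha and carries four EREs driving luciferase. Cells are cultured 5 days hormone-free, treated 22 hr with compounds and 0.1 nM estradiol, then viability is read by fluorescence.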
In general terms: qHTS replaces the single test concentration by a dilution series.

Test [2] deals with Estrogen receptor (Homo sapiens) (UniProt P03372). As to the kind of experiment: qHTS assay to identify small molecule antagonists of the estrogen receptor alpha (ER-alpha) signaling pathway using the BG1 cell line in the presence of 0.1 nM 17-beta-estradiol (AID 1259244). Note: nearly all actives have a fitted effect of over 50% in size. An outline of the steps:
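VM7Luc4E2; 4xERE-luciferase; 0.1 nM E2 final; 22 h co-incubation, 37C; ONE-Glo luminescence after 30 min at room temperature.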

Test [3] can be described thus: qHTS assay to identify small molecule HDAC inhibitors (AID 1259364).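 Note: wild-type HCT-116 cells with endogenous class I/II HDAC activity; top concentration of the series differs between compounds; nearly all actives have a fitted effect of over 45% in size.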 The method in brief: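 Relative class I and II HDAC activity is taken from the luminogenic signal in HCT-116 cells, with compound exposure 2 hr and reagent development 30 min at room temperature.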
Test [4] can be described thus: qHTS assay to identify small molecule agonists of the sonic hedgehog signaling (Shh) pathway - cell viability counter screen (AID 1259366). Note: nearly all actives have a fitted effect of over 50% in size. Note: potency is the fitted concentration of half-maximal effect. The method in brief: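 Viability measured fluorometrically (CellTiter-Fluor, 1hr, 37C) in 3T3 Gli1-Luc reporter cells after 23hr compound exposure within a 24hr incubation at 37C/5% CO2.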
Test [5] can be described thus: qHTS assay to identify small molecule antagonists of the sonic hedgehog signaling (Shh) pathway - cell viability counter screen (AID 1259367). Note: nearly all actives have a fitted effect of over 55% in size. Note: potency is the fitted concentration of half-maximal effect. An outline of the steps:
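NIH/3T3-derived Gli1-Luc reporter cells, 2,000/well, plated 4 hr before compound addition, then stimulated with conditioned medium for 24 hr at 37C. Viability measured in the same wells by CellTiter-Fluor fluorescence, reagent added at 23 hr for 1 hr.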

Test [6] is described as follows: qHTS assay to identify small molecule agonists of the sonic hedgehog signaling (Shh) pathway (AID 1259368; calls by dose curve;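 note: NIH/3T3-derived 3T3Gli1-Luc cells carrying a stable Gli1-driven firefly luciferase reporter; series mostly up to about 92 µM; nearly all actives have a fitted effect of over 15% in size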). An outline of the steps: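 Mouse fibroblast (NIH/3T3) reporter cells with stably integrated Gli1-Luc were treated 24 hr with compound; firefly luciferase luminescence served as the read-out.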
Test [7] can be described thus: qHTS assay to identify small molecule antagonists of the sonic hedgehog signaling (Shh) pathway (AID 1259369; calls by dose curve; note: nearly all actives have a fitted effect of over 45% in size; note: potency is the fitted concentration of half-maximal effect). An outline of the steps: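 Conditioned medium drives Shh signalling in 3T3Gli1-Luc cells; compounds in DMSO co-applied, 24hr at 37 C, then luciferase luminescence.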
For test [8], the target named is Estrogen receptor beta (Homo sapiens) (UniProt Q92731). As to the kind of experiment: qHTS assay to identify small molecule agonists of the estrogen receptor beta (ER-beta) signaling pathway (AID 1259377; active = well fitted activation curve with a large enough effect in the signal ratio in the repeat runs, not every such curve was filed as active; the % refers to the signal ratio). The method in brief: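 A UAS-controlled beta-lactamase reporter in ER-beta-UAS-bla HEK293T cells reports receptor activation. Compounds act for 16 hr at 37C in 2% charcoal-stripped serum, and a FRET substrate is read by fluorescence after 2 hours.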

A short description of test [9]: qHTS assay to identify small molecule agonists of the androgen receptor (AR) signaling pathway in the presence of an antagonist - cell viability counter screen (AID 1259379).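 Note: MDA-kb2 human breast cancer cells carrying an MMTV luciferase reporter; series mostly up to about 92 µM; nearly all actives have a fitted effect of over 25% in size.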 The method in brief:
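A CellTiter-Fluor read-out measured viability of MDA-kb2 reporter cells (MMTV promoter with AR and GR response elements). Treatment: nilutamide 3.0uM final with compounds at 15 concentrations, 16 hr, 37C, 0% CO2.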

Test [10] in a line: qHTS assay to identify small molecule agonists of the estrogen receptor beta (ER-beta) signaling pathway - cell viability counter screen (AID 1259380). Note: nearly all actives have a fitted effect of over 30% in size. Note: potency is the fitted concentration of half-maximal effect. An outline of the steps:
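Cells used were ER-beta-UAS-bla HEK293T in medium with 2% charcoal-stripped FBS. They were treated for 16 hr at 37C. Viability came from CellTiter-Glo luminescence.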

Test [11] in a line: qHTS assay to identify small molecule antagonists of the estrogen receptor beta (ER-beta) signaling pathway - cell viability counter screen (AID 1259382). Note: nearly all actives have a fitted effect of over 55% in size. Note: potency is the fitted concentration of half-maximal effect. The method in brief:
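Agonist-stimulated (1nM E2) ER-beta-UAS-bla HEK293T cells are incubated with library compounds for 16 hr at 37C. Cell viability is then assessed in the reporter-assay wells by adding CellTiter-Glo and reading luminescence after 30 min.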

Test [12] deals with Estrogen receptor (Homo sapiens) (UniProt P03372). As to the kind of experiment: qHTS assay to identify small molecule agonists of the estrogen receptor alpha (ER-alpha) signaling pathway in the presence of an antagonist (AID 1259383; calls by dose curve; note: top concentration of the series differs between compounds; nearly all actives have a fitted effect of over 15% in size). The method in brief: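 Using VM7Luc4E2 cells seeded 24hr before treatment, antagonist ICI-182,780 (10.0nM final) was added, followed by compounds at 15 concentrations. Plates incubated 22hr; ONE-Glo luminescence quantified reporter activity.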

A short description of test [13]: qHTS assay to identify small molecule agonists or antagonists of the thyroid stimulating hormone receptor (TSHR) signaling pathway - wild type cell line counter screen (AID 1259384; calls by dose curve). The method in brief: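 Wild-type Hek293 cells, 800/well, 18 h at 37C, then compound with Ro20-1724 for 30 min RT. cAMP by HTRF (cAMP-d2/anti-cAMP cryptate), 1 h RT, fluorescence read. 15 concentrations, triplicates.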

Test [14] addresses Thyrotropin receptor (Homo sapiens) (UniProt P16473). As to the kind of experiment: qHTS assay to identify small molecule antagonists of the thyroid stimulating hormone receptor (TSHR) signaling pathway (AID 1259385; calls by dose curve; note: nearly all actives have a fitted effect of over 20% in size). The method in brief: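 TSHR-HEK293 cells (800/well) plated 18 h, then compounds with Ro20-1724 and TSH at 1.5 ng/mL final, 30 min at room temperature. cAMP quantified by HTRF (cAMP-d2/anti-cAMP-cryptate, 1 h); 15 concentrations in triplicate.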

A short description of test [15]: qHTS assay to identify small molecule agonists of the estrogen receptor alpha (ER-alpha) signaling pathway in the presence of an antagonist - cell viability counter screen (AID 1259386).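 Note: series mostly up to about 92 µM; cells exposed to compounds for 22 h at 37 °C before the viability read; nearly all actives have a fitted effect of over 30% in size.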 An outline of the steps:
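ICI-182,780 at 10.0nM final accompanies the compound titration (15 concentrations, 22hr, 37C) on VM7Luc4E2 cells. The CellTiter-Fluor fluorescence readout runs in the same wells as the luciferase assay.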

Test [16] in a line: qHTS assay to identify small molecule HDAC inhibitors - cell viability counter screen (AID 1259365). Note: series mostly up to about 92 µM; nearly all actives have a fitted effect of over 50% in size. An outline of the steps:
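Viability readout: CellTiter-Glo luminescence. Wild-type HCT-116 cells, 2hr compound treatment following overnight attachment at 37 C.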

Test [17] is described as follows: qHTS assay to identify small molecule antagonists of the androgen receptor (AR) signaling pathway using the MDA cell line in the presence of 0.5 nM R1881 - cell viability counter screen (AID 1259242). Note: nearly all actives have a fitted effect of over 45% in size. An outline of the steps: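 R1881 at 0.5 nM final stimulated MDA-kb2 cells during 16 hr compound treatment at 37C. Cytotoxicity read: CellTiter-Fluor fluorescence after 30 min.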

Test [18] is described as follows: qHTS assay to identify small molecule phospholipidosis (PLD) inducers (AID 1259344; active = well fitted curve in the direction sought with a large enough effect; an effect the other way counts as inactive or inconclusive). An outline of the steps: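 HepG2 cells, 900/well, treated with compound plus LipidTOX Red for 24 h at 37 C; amiodarone positive and DMSO negative controls. Fixed with paraformaldehyde/Hoechst, then high-content imaging scored LipidTOX pit count and integrated intensity per well and per cell.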

For test [19], the target named is Estrogen receptor beta (Homo sapiens) (UniProt Q92731). Briefly: qHTS assay to identify small molecule antagonists of the estrogen receptor beta (ER-beta) signaling pathway (AID 1259378; active = well fitted inhibition curve with a large enough effect in the signal ratio in the repeat runs, not every such curve was filed as active; the % refers to the signal ratio). An outline of the steps:
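ER-beta-UAS-bla HEK293T cells in 2% charcoal-stripped FBS medium treated with compound plus 1nM final 17-beta-estradiol for 16 hr at 37C. Beta-lactamase reporter read by FRET substrate fluorescence after 2 hours at room temperature.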

Records with an inconclusive call do not appear. The source holds several records for some structures; these can differ, active in one and inactive in another. Active and inactive are the calls of the source. Unless noted, calls come from the whole dose curve; as a rule, active = well fitted curve in the direction sought with a large enough effect in the repeat runs; inconclusive = weak or mixed curves; inactive = no such curve, though single readings can be large; an effect the other way counts as inactive or inconclusive.

Sequence of Estrogen receptor (Homo sapiens) (P03372 whole entry, looked up): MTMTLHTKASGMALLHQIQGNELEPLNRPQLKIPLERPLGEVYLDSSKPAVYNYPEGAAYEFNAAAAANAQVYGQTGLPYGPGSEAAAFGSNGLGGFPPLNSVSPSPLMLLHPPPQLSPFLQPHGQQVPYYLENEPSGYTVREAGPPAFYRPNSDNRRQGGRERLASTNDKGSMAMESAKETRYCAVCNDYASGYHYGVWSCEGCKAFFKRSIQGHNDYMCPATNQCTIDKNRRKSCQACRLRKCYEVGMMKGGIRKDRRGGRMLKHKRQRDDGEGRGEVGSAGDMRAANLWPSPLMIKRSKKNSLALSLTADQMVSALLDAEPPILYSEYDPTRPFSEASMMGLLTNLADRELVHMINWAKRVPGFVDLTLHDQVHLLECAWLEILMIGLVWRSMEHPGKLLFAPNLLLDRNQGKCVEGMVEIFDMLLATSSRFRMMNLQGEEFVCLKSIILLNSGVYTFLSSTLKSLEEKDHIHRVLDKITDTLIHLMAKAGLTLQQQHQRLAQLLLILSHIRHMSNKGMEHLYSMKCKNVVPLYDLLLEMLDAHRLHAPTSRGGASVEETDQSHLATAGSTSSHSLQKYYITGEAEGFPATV
Sequence of Thyrotropin receptor (Homo sapiens) (P16473 whole entry, looked up): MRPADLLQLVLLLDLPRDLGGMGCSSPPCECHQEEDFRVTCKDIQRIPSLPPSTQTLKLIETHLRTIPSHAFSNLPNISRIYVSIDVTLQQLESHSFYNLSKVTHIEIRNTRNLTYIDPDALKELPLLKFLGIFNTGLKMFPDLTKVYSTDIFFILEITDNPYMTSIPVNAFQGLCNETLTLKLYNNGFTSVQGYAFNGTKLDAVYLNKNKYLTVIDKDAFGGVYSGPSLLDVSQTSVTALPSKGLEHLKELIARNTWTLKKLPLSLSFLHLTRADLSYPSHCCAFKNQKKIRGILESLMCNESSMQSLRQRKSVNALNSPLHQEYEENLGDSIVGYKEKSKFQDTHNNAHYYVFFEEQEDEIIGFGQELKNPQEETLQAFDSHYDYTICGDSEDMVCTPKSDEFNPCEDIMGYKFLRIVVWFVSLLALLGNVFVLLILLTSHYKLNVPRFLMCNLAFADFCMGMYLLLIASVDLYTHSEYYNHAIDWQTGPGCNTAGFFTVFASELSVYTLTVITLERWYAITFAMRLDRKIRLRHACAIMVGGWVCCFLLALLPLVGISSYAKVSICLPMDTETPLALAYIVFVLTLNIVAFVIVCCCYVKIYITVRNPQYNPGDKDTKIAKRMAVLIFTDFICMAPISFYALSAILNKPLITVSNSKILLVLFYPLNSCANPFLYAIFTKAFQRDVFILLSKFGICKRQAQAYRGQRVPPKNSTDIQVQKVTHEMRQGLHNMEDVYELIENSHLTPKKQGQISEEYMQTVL
Sequence of Estrogen receptor beta (Homo sapiens) (Q92731 whole entry, looked up): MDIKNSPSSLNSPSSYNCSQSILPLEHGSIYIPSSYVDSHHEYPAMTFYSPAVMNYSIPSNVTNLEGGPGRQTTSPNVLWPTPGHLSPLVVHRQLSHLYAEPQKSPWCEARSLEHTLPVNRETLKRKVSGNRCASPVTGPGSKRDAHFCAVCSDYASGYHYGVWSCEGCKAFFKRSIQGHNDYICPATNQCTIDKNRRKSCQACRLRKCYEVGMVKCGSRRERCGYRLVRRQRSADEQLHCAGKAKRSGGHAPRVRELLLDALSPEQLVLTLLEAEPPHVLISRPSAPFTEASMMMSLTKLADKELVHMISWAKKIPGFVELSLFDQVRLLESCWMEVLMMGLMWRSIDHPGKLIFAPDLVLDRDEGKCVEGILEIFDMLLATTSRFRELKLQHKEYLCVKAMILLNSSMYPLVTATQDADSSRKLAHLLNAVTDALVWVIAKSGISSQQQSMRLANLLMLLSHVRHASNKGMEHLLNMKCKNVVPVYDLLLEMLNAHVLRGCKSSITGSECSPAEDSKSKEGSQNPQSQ

As for `NC(=O)NC(N)=O`, the Potency result in test [1], in test [2], in [3], in [4], in test [5] and in test [6] was “inactive” each time. The Potency entry in test [7], in [8], in test [9], in test [10], in test [11] and in test [12] was “inactive” throughout. Also, the Potency result in [13], in test [14] and in test [15] was “inactive” each time.
Turning to `Cc1cc(C)c(O)c(C)c1`, the Potency entry in test [1], in [2], in test [3], in [16], in test [4] and in test [5] was “inactive” throughout. Further, the Potency result in test [6], in test [7], in [9], in test [10], in test [11] and in [12] was “inactive” in each case. Further, the Potency result in test [13], in [14] and in [15] was “inactive” in each case.
For the compound `O=C1O[C@H]([C@H](O)CO)C(O)=C1O`, the Potency result in test [1], in [3], in test [16], in [4], in test [5] and in [6] was “inactive” throughout. The Potency entry in test [7], in test [9], in test [10], in test [11], in [13] and in [14] was “inactive” each time. Moreover, in test [15], the Potency entry was “inactive”.
Take `CC1=CC(=O)CC(C)(C)C1`: the Potency result in test [17], in test [3], in test [16], in test [4], in test [5] and in test [6] was “inactive” throughout. Moreover, the Potency entry in test [7], in [9], in test [13], in test [14] and in [15] was “inactive” in each case. In addition, the Potency in test [10] was 6.29 µM (active); in test [11], 14.1 µM (active) and inactive.
As for `Cc1cc(C)cc(O)c1`, the Potency result in [1], in [2], in [3], in [16], in test [6] and in [8] was “inactive” throughout. For the same compound, the Potency result in [9], in test [10], in test [11], in test [12], in test [13] and in test [14] was “inactive” each time. Moreover, the Potency entry in test [15] is “inactive”. In addition, the Potency in [4] was 8.65 µM (active) and inactive; in test [5], 2.44 µM (active) and inactive; in test [7] it was 1.09 µM (active).
Regarding `Cc1ccccc1C=O`, the Potency entry in test [1], in [2], in [3], in [4], in [5] and in [6] was “inactive” throughout. Besides, the Potency result in test [7], in test [9], in [10], in test [11], in test [12] and in test [13] was “inactive” in each case. Moreover, the Potency result in test [14] and in test [15] was “inactive” throughout.
As for `OCCOCCOCCOCCOCCO`, the Potency result in test [1], in test [3], in test [16], in [4], in test [5] and in test [6] was “inactive” throughout. Further, the Potency entry in test [7], in test [8], in test [9], in [10], in test [11] and in test [13] was “inactive” in each case. Also, the Potency result in test [14] and in [15] was “inactive” throughout.
As to `NCCNCCNCCN`, the Potency result in test [1], in test [3], in test [16], in test [4], in [5] and in [6] was “inactive” each time. Also, the Potency entry in test [7], in [9], in [10], in test [11], in [13] and in [14] was “inactive” in each case. The Potency entry in test [15] was “inactive”. For the same compound, in test [18], the compound was called inactive.
As to `CC(C)=CCC/C(C)=C/C=O`, the Potency result in test [1], in [2], in test [3], in [4], in test [5] and in test [6] was “inactive” throughout. Moreover, the Potency entry in test [7], in test [8], in test [19], in test [9], in test [10] and in test [11] was “inactive” throughout. Moreover, the Potency entry in test [12], in [13], in [14] and in test [15] was “inactive” in each case.
`CC1(C)C(=O)N(Cl)C(=O)N1Cl`: the Potency entry in test [1], in test [2], in [3], in test [4], in test [5] and in test [6] was “inactive” in each case. In addition, the Potency result in test [7], in test [9], in test [10], in test [11], in test [12] and in test [13] was “inactive” in each case. Also, the Potency entry in test [14] and in [15] was “inactive” throughout.
Take `O=C1OC(=O)c2c(Cl)c(Cl)c(Cl)c(Cl)c21`: the Potency result in test [1], in [3], in test [4], in test [5], in [6] and in test [7] was “inactive” in each case. Also, the Potency entry in test [9], in [10], in test [11], in test [13], in test [14] and in test [15] was “inactive” throughout.
Regarding `CC(=O)OCc1ccc2c(c1)OCO2`, the Potency entry in test [1], in test [3], in test [4], in test [5], in test [6] and in [7] was “inactive” throughout. Further, the Potency result in test [8], in test [9], in [10], in [11], in test [13] and in [14] was “inactive” each time. The Potency entry in test [15] was “inactive”.

For the origin of these results see PubChem BioAssay (Tox21).
